# Values joined by “and” are separate entries in the source; they are usually repeats but may differ in a detail not shown here. Equal entries are not always repeated. Inconclusive results are not listed. A call without a number means that no potency is given here. Active and inactive are the calls of the source. Calls follow the shape of the dose curve; as a rule, active = well fitted inhibition curve with a large enough effect; inconclusive = small, poorly fitted or top-dose-only effect, or effect the other way; inactive = flat fitted curve, though single readings scatter.
# Test: VP16 selectivity assay for inhibitors of ROR gamma transcriptional activity
# Conditions: Drosophila Schneider Gal4-VP16 UAS-luciferase reporter, 20 h; series mostly up to 92.2 µM
# From the text: NIH Molecular Libraries Probe Production Network [MLPCN] NIH Chemical Genomics Center [NCGC] MLPCN Grant: R03 DA026211-01 Assay Provider: Dan Littman, New York University Assay Overview: The retinoic acid-related orphan receptor (ROR) gamma is a transcription factor that has a central role in the differentiation of Th17 cells, a subset of T helper cells that secrete the inflammatory cytokines IL-17, IL-17F, and IL-22. Th17 cells have been implicated in graft versus host disease, autoimmune disease and asthma. ROR gamma is induced in naive T helper cells in the presence of TGF-beta combined with IL-6, IL-21, or IL-23, and thereafter directs the expression of the Th17 lineage cytokines. To identify nonspecific inhibitors, a Drosophila Schneider cell line was stably transfected with two vectors: a gene expressing a fusion of the Gal4 DNA binding domain and VP16 transactivation domain under the control of the metallothionine promoter and a Photinus luciferase reporter regulated by the Gal4 binding site enhancer, UAS. […] Small molecule inhibitors that inhibit components common to the RORgt and VP16 assays, such as the Gal4 DNA binding domain or the UAS luciferase reporter, will be active in both assays and thus scored as nonspecific.
# Assay Protocol Summary: For screening, 600 cells in 4 uL/well were dispensed into white solid 1536-well plates (Grenier) using a solenoid-based dispenser. Following transfer of 23 nL compound or DMSO vehicle by a pin tool, the plates were incubated 1 hr at ambient temperature, and 1 uL/well copper sulfate (700 uM final concentration) was added. The plates were centrifuged 15 s at 1000 RPM and incubated 20 hr at ambient temperature. After addition of 1.5 uL Photinus luciferase detection reagent, the plates were incubated 10 min at ambient temperature and then read by an ViewLux (Perkin Elmer) to detect luminescence.
row,SMILES,Potency
1,COc1cc(O)c(C(CC(=O)N2CC(C)CC(C)C2)c2ccc(O)cc2)c(OC)c1 (stereo not given),inactive
2,COc1cc(O)c(C(CC(=O)N2CCCC(C)C2)c2ccc(C(C)C)cc2)c(OC)c1 (stereo not given),25.7 µM (active)
3,COc1cc(O)c(C(CC(=O)N2CCCC(C)C2)c2ccccc2OC)c(OC)c1 (stereo not given),inactive
4,c1ccc(Cn2c(-c3ccccc3)c[n+]3c2SCCC3)cc1,45.7 µM (active)
5,C[C@H]1O[C@@H](O[C@H]2[C@@H](O)C[C@@H](O[C@H]3[C@@H](O)C[C@H](O[C@H]4CC[C@@]5(C)[C@H](CC[C@@H]6[C@@H]5CC[C@]5(C)[C@@H](C7=CC(=O)OC7)CC[C@]65O)C4)O[C@@H]3C)O[C@@H]2C)C[C@H](O)[C@@H]1O,inactive
6,Cc1nn(-c2cc(C)c3ccccc3n2)c2c1C1C(C2)C1(C)C (stereo not given),22.9 µM (active)
7,CCOc1cccc(-c2cc(-c3n[nH]c(=S)n3CC)c3ccccc3n2)c1,2.29 µM (active) and 4.07 µM (active)
8,Cc1cc(C)nc(-n2nc(C)cc2NC(=O)CNC(C)c2ccccc2)n1 (stereo not given),18.2 µM (active)
9,CCn1cc(C(=O)O)c(=O)c2cnc(N3CCN(C(=S)NC(=O)c4ccccc4)CC3)nc21,20.4 µM (active)
10,COc1cc(O)c(C(CC(=O)N2CCCC(C#N)C2)c2ccc3c(c2)OCO3)c(OC)c1 (stereo not given),inactive
11,COc1cc(O)c(CCC(=O)N2CCCC(C)C2)c(OC)c1 (stereo not given),inactive
12,COc1cc(O)c(C(CC(=O)N2CCCC(c3ccccc3)C2)c2ccc3c(c2)OCO3)c(OC)c1 (stereo not given),inactive
13,Cc1ccc(OCCCC(=O)Nc2nc3ccccc3[nH]2)cc1,18.2 µM (active)
14,COc1cc(OC)c2c(c1)OC(=O)CC2c1ccc2c(c1)OCO2 (stereo not given),inactive
15,CC1=C(\C=C/C(C)=C/C=C\C(C)=C\C(=O)O)C(C)(C)CCC1,8.48 µM (active)
16,CCOc1ccc(O)c(C(CC(=O)N2CCCC(C)C2)c2ccc3c(c2)OCO3)c1 (stereo not given),inactive
17,COCC1CCCN(C(=O)CC(c2ccc3c(c2)OCO3)c2c(O)cc(OC)cc2OC)C1 (stereo not given),inactive
18,CCC(=O)C1CCCN(C(=O)CC(c2ccc3c(c2)OCO3)c2c(O)cc(OC)cc2OC)C1 (stereo not given),inactive
19,COCOc1cc(OC)cc(OC)c1C(CC(=O)N1CC(C)CC(C)C1)c1ccc2c(c1)OCO2 (stereo not given),45.7 µM (active)
20,COc1cc(OC)c(C(CC(=O)N2CCCC(C)C2)c2ccc3c(c2)OCO3)c(OCc2ccccc2)c1 (stereo not given),12.9 µM (active)

row,SMILES,Potency
1,COc1cc(O)c(C(CC(=O)N2CCCC(COc3ccc(F)cc3)C2)c2ccc3c(c2)OCO3)c(OC)c1 (stereo not given),inactive
2,O=S(=O)(c1ccc(NC(=S)N/N=C/c2ccc(Oc3ccccc3)cc2)cc1)N1CCOCC1,2.04 µM (active)
3,Cc1cc(C)n(-c2nc(SCC(=O)O)c3c4c(sc3n2)CCCC4)n1,16.2 µM (active)
4,COc1cc(O)c(C(CC(=O)N2CCCC(C)C2)c2ccc(OC)c(OC)c2)c(OC)c1 (stereo not given),inactive
5,COc1cc(O)c(C(CC(=O)N2CCC(c3ccccc3)CC2)c2ccc3c(c2)OCO3)c(OC)c1 (stereo not given),inactive
6,COc1cc(O)c(C(CC(=O)N2CCC(c3ccccc3)CC2)c2ccc(C)cc2)c(OC)c1 (stereo not given),inactive
7,CCN(CC)c1ccc(/C=N/n2c(-c3ccccc3Br)n[nH]c2=S)cc1,2.04 µM (active)
8,CC(C)(C(=O)Nc1nccs1)C(c1ccccc1)c1ccc(O)cc1 (stereo not given),36.3 µM (active)
9,COCC1CCCCN1C(=O)c1cc(COc2ccc3ncccc3c2)on1 (stereo not given),16.2 µM (active)
10,COc1cc(O)c(C(CC(=O)N2CCC[C@@H](C)C2)c2ccc3c(c2)OCO3)c(OC)c1 (stereo not given in full),inactive
11,COc1ccc(C(CC(=O)N2CCCC(C)C2)c2ccccc2)cc1 (stereo not given),inactive
12,COc1cc(OC)c(C(CC(=O)N2CC(C)CC(C)C2)c2ccc3c(c2)OCO3)c(OCC(N)=O)c1 (stereo not given),inactive
13,O=C(NC(=S)Nc1nc(-c2ccccc2)cs1)c1cccnc1,25.7 µM (active)
14,COc1ccc(-c2nnc(-c3ccc(N(C)C)cc3)o2)cc1,inactive
15,COc1cc(O)c(C(CC(=O)N2CCC(C)CC2)c2ccc(C)cc2)c(OC)c1 (stereo not given),inactive
16,COc1cc(O)c(C(CC(=O)N2CCCC(c3nc4ccccc4o3)C2)c2ccc3c(c2)OCO3)c(OC)c1 (stereo not given),inactive
17,Cc1ccc(-c2cn(-c3ccccc3)c3[n+]2CCCS3)cc1,10.2 µM (active)
18,COc1ccccc1C(CC(=O)N1C[C@H](C)C[C@H](C)C1)c1ccccc1 (stereo not given in full),32.3 µM (active)
19,COc1cc(O)c(C(CC(=O)N2C[C@H](C)C[C@H](C)C2)c2ccc3c(c2)OCO3)c(OC)c1 (stereo not given in full),inactive
20,CC1CCCN(C(=O)CC(c2ccccc2)c2ccc(O)cc2)C1 (stereo not given),inactive

# — PubChem BioAssay AID489036 (National Center for Advancing Translational Sciences (NCATS), 2010)
